Results filed as inconclusive are left out. Entries that show only a call come without a potency. Unmarked numbers belong to inactive results. The source made the active and inactive calls. Calls come from the whole dose curve.
test: p53 small molecule agonists, cell-based qHTS assay: qHTS cell viability counter screen (AID 1963581); conditions: p53RE-bla HCT-116 viability, ATP luminescence, 16 h; series mostly up to 66 µM; note: nearly all actives have a fitted effect of over 45% in size
Description: National Center for Advancing Translational Sciences [NCATS]
Division of Preclinical Innovation [DPI]
U.S. Environmental Protection Agency [EPA]
National Institutes of Environmental Health Sciences [NIEHS]
National Toxicology Program [NTP]
U.S. Food and Drug Administration [FDA]
p53, a tumor suppressor protein, is activated following cellular insult, including DNA damage and other cellular stresses. The activation of p53 regulates cell fate by inducing DNA repair, cell cycle arrest, apoptosis, or cellular senescence. The activation of p53, therefore, is a good indicator of DNA damage and other cellular stresses. The CellSensor p53RE-bla HCT-116 cell line (Invitrogen) contains a stably integrated beta-lactamase reporter gene under control of the p53 response elements. The activation of the reporter gene under culture conditions can be detected by fluorescence intensity. This cell line was used to screen the Tox21 compound library in a 1536-well plate format and to identify agonists that activate the p53 signaling pathway. The cytotoxicity of the Tox21 compound library against the p53 RE-bla HCT-116 cell line was tested in parallel by measuring the intra cellular ATP content in the same wells.
Tox21 Assay Protocol Summary:
The p53RE-bla cells were dispensed at 4,000 cells/5 ul/well in 1536-well black wall/clear bottom plates using a Multidrop dispenser. After the assay plates were incubated at a 37 C/5% CO2 incubator for 5 hours, 23 nL of compounds dissolved in DMSO, positive controls or DMSO only was transferred to the assay plate by a pin tool. The plates were incubated at 37 C for 16 hours. After 1 uL of LiveBLAzerTM B/G FRET substrate was added using a Flying Reagent Dispenser, the plates were incubated at room temperature for 2 hours, and fluorescence intensity was measured by an Envision plate reader. For cell viability readout that measures cytotoxicity, 4 ul/well of CellTiter-Glo reagent was added into the assay plates using a Flying Reagent Dispenser. After 30 min incubation at room temperature, the luminescence intensity in the plates was measured using a ViewLux plate reader.

SMILES	Potency	activity change, negative = cytotoxicity
CC(=O)c1ccc(C(C)=O)cc1	inactive	–
CC(=O)Nc1ccc(OCC(O)CNC(C)C)cc1 (stereo not given)	inactive	–
CCCCCCCCCCOC(C)=O	inactive	–
Oc1ccccc1C=NCc1ccccc1	inactive	–
CCN(CCO)CCCC(C)Nc1ccnc2cc(Cl)ccc12 (stereo not given)	–	14.7% [at 5.99 µM]
CCO[Si](CCCCl)(OCC)OCC	inactive	–
CCCC(=O)C(CC)Sc1ccoc1C (stereo not given)	inactive	–
COc1cc(O)cc(O)c1	inactive	–
C=CC(OCC)OCC	inactive	–
O=C(c1ccccc1)c1ccc(Cl)cc1	inactive	–
CC[C@@H](CO)NCCN[C@@H](CC)CO	inactive	–
CC(C)CCCC(=O)O	inactive	–
CCn1cc(C(=O)O)c(=O)c2cc(F)c(N3CCNC(C)C3)c(F)c21 (stereo not given)	inactive	–
CC(O)COC(C)(C)C (stereo not given)	inactive	–
O=c1c(O)c(O)c1=O	inactive	–
CC1(C)[C@H]2CC[C@]1(C)C(=O)C2	inactive	–
COc1ccc(-n2nc(C(F)F)cc2-c2ccc(S(C)=O)cc2)cc1 (stereo not given)	inactive	–
Cc1ccc(OC(=O)c2ccccc2O)cc1	inactive	–
OC[C@@H](O)C(O)[C@@H](O)CO (stereo not given in full)	inactive	–
CC1(c2ccccc2)OC(C(=O)O)=CC1=O (stereo not given)	inactive	–

SMILES	Potency	activity change, negative = cytotoxicity
O=C(O)CCCc1ccccc1	inactive	–
CCOc1ccc(NC(=O)OC(C)C)cc1OCC	inactive	–
CCCCCC[C@@H](O)C/C=C\CCCCCCCC(=O)OCC(O)CO (stereo not given in full)	inactive	–
O=[N+]([O-])c1cc(Cl)c(Cl)c(Cl)c1Cl	inactive	–
CCN1CC(CCN2CCOCC2)C(c2ccccc2)(c2ccccc2)C1=O (stereo not given)	inactive	–
Cc1cc2c(cc1S(N)(=O)=O)S(=O)(=O)CCC2	inactive	–
CC(C)C[P+](C)(CC(C)C)CC(C)C	inactive	–
CC/C=C(\C)C=O	inactive	–
CNC(=O)c1ccccc1	inactive	–
CCCCC(CC)COC(=O)CCCCCCCCC(=O)OCC(CC)CCCC (stereo not given)	inactive	–
O=C(NCCc1c[nH]c2ccccc12)c1cccnc1	inactive	–
CCCCCCCCN	inactive	–
CCCC(=O)OCOC(=O)C1=C(C)NC(C)=C(C(=O)OC)C1c1cccc(Cl)c1Cl (stereo not given)	inactive	–
C=CC(C)(O)CCCC(C)CCCC(C)CCCC(C)C (stereo not given)	inactive	–
CNC(=O)N(c1ccccc1)c1ccccc1	inactive	–
CC(=O)NO	inactive	–
O=C1CCCCCCCCCCC(=O)OCCO1	inactive	–
Nc1cccc2c(=O)[nH][nH]c(=O)c12	inactive	–
CCOC(=O)COC(=O)c1ccccc1C(=O)OCC	inactive	–
CC(=O)Oc1ccc(C2(c3ccc(OC(C)=O)cc3)C(=O)Nc3ccccc32)cc1	inactive	–

Source: PubChem BioAssay (Tox21)
